Compound activity as filed in PubChem BioAssay.
A selection: hits, their analogues and other compounds. The true share with any hit is near 3.7%.
Sm TGR block: qHTS Assay for the Inhibitors of Schistosoma Mansoni Peroxiredoxins; Schistosoma mansoni thioredoxin glutathione reductase (TGR), Q962Y6; purified TGR, DTNB reduction, TNB absorbance 405 nm; Potency, µM (series often up to 114 µM), most hits filed as inhibitors; 3% of 360,000 active; AID 485364, 2010; also: nearly all actives have a fitted effect of over 60% in size
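Kinetic colorimetric format: TGR-catalysed, NADPH-driven DTNB reduction monitored via TNB absorbance. Enzyme dispensed at 20 nM; compound exposure 15 min at room temperature before reaction start.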
TbPYK inhibitor: qHTS of Trypanosoma Brucei Inhibitors | pyruvate kinase (Trypanosoma brucei), Q57TT1 | TbPYK enzyme, Kinase-Glo Plus ATP luminescence, 45 min | Potency, µM (highest dose often 76.8 µM), usual class: inhibitors | 0.12% of 410,000 active | AID 624173, 2012; also: nearly all actives have a fitted effect of over 50% in size
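ADP (130 uM final) triggers the TbPYK reaction after compound addition; incubation is 45 min at room temperature. Kinase-Glo Plus is then added and luminescence imaged. Normalized data are fitted to concentration-effect curves.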
FMDV inh: High Throughput Screening for Foot and Mouth Disease Virus Antivirals; 1.2% of 410,000 active; FMDV antiviral cell-based qHTS; Potency, µM (titrated, usually from 57.9 µM), actives largely listed as inhibitors; calls by dose curve; tested in HEK293T cells; also: read-out not given here; nearly all actives have a fitted effect of over 45% in size
RE007 growth inh: qHTS Assay for Inhibitors of the HIV-1 protein Vpr | S. pombe RE007 Vpr strain, BacTiter-Glo ATP luminescence, 24 h | Potency, µM (titrated, usually from 92.2 µM), actives largely listed as inhibitors | 0.21% of 360,000 active | AID 651644, 2012; active = well fitted falling curve with a large enough effect; inconclusive = small, poorly fitted or top-dose-only effect; inactive = no such curve, though single readings can be large or run the other way; also: nearly all actives have a fitted effect of over 50% in size
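Fission yeast strain RE007, carrying one chromosomally integrated HIV-1 vpr copy, was seeded at OD 0.01 in PMG+AL medium with 23 nL pinned compound. After 24 h at 30 °C and 99% humidity, viability was read by BacTiter-Glo luminescence.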
A number is an active result; . = inactive; ? = inconclusive; / = no result given; [ ] = dose if it differs, or a comment. Unless noted, calls follow the shape of the dose curve; as a rule, active = well fitted curve in the direction sought with a large enough effect; inconclusive = small, poorly fitted or top-dose-only effect, or another doubt; inactive = no such curve, though single readings can be large; an effect the other way counts as inactive or inconclusive.

SMILES	Sm TGR block	TbPYK inhibitor	FMDV inh	RE007 growth inh
COc1ccc(-n2nnnc2C2CCN(S(=O)(=O)c3cccc(Cl)c3C)CC2)cc1	.	.	.	/
O=c1[nH]c(=O)n(CCC2=CCCCC2)c(O)c1C=NCCN1CCNCC1	10µM	.	.	.
CCOC(=O)c1ccccc1NC1(c2ccc(OC)cc2)C(=O)c2ccccc2C1=O	.	.	.	/
CCOC(=O)c1ccc(NC(=O)CC2NCCNC2=O)cc1 (stereo not drawn)	.	.	.	.
COc1cccc(C(=O)/C=C/c2ccc(N3CCCCC3)c([N+](=O)[O-])c2)c1	.	.	?	.
O=C1c2ccccc2NC(c2ccc(-c3cccs3)o2)N1O (stereo not drawn)	32µM	.	.	/
COC(=O)N1CCC2(CC1)CCN(C(c1ccccc1)c1ccccc1)CC2	/	.	.	/
O=[N+]([O-])c1ccc(Sc2cc[n+]([O-])c3ccccc23)c([N+](=O)[O-])c1	7.9µM	.	?	.
CC(=O)Nc1ccc(SCC(=O)c2cc(C)n(Cc3cccs3)c2C)cc1	.	.	22µM	.
COc1ccc(-c2nc(CS(=O)CC(=O)NCCc3ccc(C)cc3)c(C)o2)cc1OC (stereo not drawn)	40µM	.	.	.
COc1ccc(NC(=O)CN(c2ccc(C)cc2)S(=O)(=O)c2cccc3nonc23)cc1OC	.	.	.	/
CC(C)(C)NC(=O)C(c1ccc(O)cc1)N(Cc1ccco1)C(=O)Cn1nnc(-c2cccs2)n1 (stereo not drawn)	18µM	.	/	.
Cc1ccc(/C=C2/C(=O)NC(=O)N(C)C2=O)cc1	.	.	.	.
CCN1C(=O)C2(C(C(=O)c3ccc(C)o3)=C(O)C(=O)N2CCCN2CCOCC2)c2ccccc21 (stereo not drawn)	50µM	.	/	.
COC(=O)N1CCC2(CC1)CN(C(=O)Nc1cccc(F)c1)C2	/	.	.	/
CCOC(=O)[C@]12Cc3cc(C)ccc3[C@H]1N(C)C(=O)c1cc(OC)ccc12	/	.	39.8µM	.
CCOC(=O)c1sc(N/N=C/c2ccccc2)nc1C	.	?	.	.
CN1CCN(C(CNC(=O)C(=O)Nc2cccc(Cl)c2)c2ccc3c(c2)OCO3)CC1 (stereo not drawn)	.	.	.	/
O=C(/C(=C(\O)c1ccccc1)c1nc2ccccc2[nH]1)c1ccccc1	.	.	.	.
COc1ccc(C(CC(=O)Nc2ccc(F)c(Cl)c2)N2Cc3ccccc3C2=O)cc1OC (stereo not drawn)	.	.	.	/
COc1ccc(/C=C/C(=O)c2cc(F)ccc2OC(=O)c2ccccc2)cc1OC	/	.	28µM	.
COc1ccc(/C=C2\N=C(C)OC2=O)cc1OC	16µM	.	.	.
Cc1ccc(C)n1-c1ccc(C(=O)N/N=C/c2ccncc2)cc1	25µM	.	.	?
COC1=CC(=O)c2nc(Cl)ccc2C1=O	/	.	10µM	.[18.4 µM]
COc1ccccc1C(=O)N[C@@H]1c2ccccc2C2(CCN(C(=O)c3ccnn3C)CC2)[C@H]1OC	/	/	.	/
SMILES	Sm TGR block	TbPYK inhibitor	FMDV inh	RE007 growth inh
Cc1ccc(/C(C#N)=C\c2ccc(N3CCOCC3)o2)cc1	3.2µM	?	/	?
COc1ccc(CN2C(=O)[C@@H]3Cc4c([nH]c5ccccc45)C(C)(C)N3C2=O)cc1	/	.	.	/
Cc1c(C(=O)NCC2(N3CCOCC3)CCCC2)cnn1-c1nccc(-c2ccccc2F)n1	/	/	.	/
Clc1cccc(Cl)c1/C=C/c1nc2ccccc2[nH]1	.	.	.	?
COc1ccc(C)cc1NC(=O)Nc1nnc(N2CCCCC2)s1	.	.	.	/
COc1cc(SC)ccc1C(=O)Nc1ccc(Cl)cn1	.	.	10µM	.
CCOC(=O)c1sc2nc(CN3CCCCC3)nc(Cl)c2c1C	.	.	.	.
Cn1c2nc(=O)n(-c3ccccc3)c(=O)c-2nc2c1CCCC2	/	.	.	.
CCOc1ccccc1NC(=O)CSc1ccc2nc(-c3ccccc3)cn2n1	.	.	.	/
Cc1cc(C)nc(N2CCC(C(=O)N3CCN(c4cc(Cl)ccc4C)CC3)CC2)n1	.	.	28µM	.
Cc1cc(C)c([N+](=O)[O-])cc1-c1ccc(/C=N/c2c(-c3ccco3)nc3ccccn23)o1	39.8µM	.	.	.
CCN1CCN(C(=O)C2CCN(Cc3nc(-c4cccc(Cl)c4)oc3C)CC2)CC1	.	.	.	.
O=C(Cc1cscn1)N1CCOc2ccc(CN3CCN(c4ccccn4)CC3)cc2C1	/	/	.	/
CC(CCCC(C)(C)O)NC(=O)c1cc(COc2ccc3ncccc3c2)on1 (stereo not drawn)	/	.	?	.
Fc1ccc(-n2ncc3c(N4CCN(c5ccccc5F)CC4)ncnc32)cc1	.	.	.	/
CCOc1cc2[nH]c(=S)n(CCCN(CC)CC)c(=O)c2cc1OCC	6.3µM	.	.	.
O=C(CN(Cc1ccco1)C(=O)Cn1nnc(-c2cccs2)n1)NCc1ccccc1	18µM	.	/	.
CC(=O)[C@H]1[C@@H]2C(=O)N(c3cccc(Cl)c3)C(=O)[C@@H]2[C@H]2c3ccccc3C=CN21	15.8µM	.	.	.
Cc1ccc(-c2csc(NC(=O)C3=NN(c4ccccc4)C(=O)CC3)n2)cc1	.	.	28.2µM	.
C(=C\c1ccccc1)/CN1CCN(c2ncnc3c2oc2ccccc23)CC1	.	.	20µM	.
Cn1c(=S)c2[nH]c(SCCN3CCCC3)nc2n(C)c1=O	40µM	.	.	/
Cc1ccc(C(=O)O/N=C(\N)c2ccccn2)c(Cl)c1	.	14.1µM	10µM	12.6µM
O=C(Nc1nc(-c2ccc(S(=O)(=O)N3CCCCCC3)cc2)cs1)c1cccs1	.	.	10µM	.
O=C1C(=C2SCCCS2)CC/C1=C\c1ccc(F)cc1	.	.	5µM	.
O=C(Oc1cccc2cccnc12)c1cccs1	.	.	.	5µM
COc1ccc(CCn2c(-c3ccco3)nc3nc4ccccc4nc32)cc1	50.1µM	.	.	.
Cc1cccc(N(CC(=O)NCc2ccccc2)C(=O)Cn2nnc(-c3ccc(C)o3)n2)c1	.	.	.	.
